Screening results as filed in PubChem BioAssay.
Compounds with a hit are over-represented: about 1.9% of the library has one in this group of screens.
TNF necrop inh: inhibitors of TNF-alpha induced necroptosis in Jurkat FADD-/- cells. Jurkat FADD-/- TNF necroptosis rescue, ATP luminescence, 24 h; 0 = TNF only, 100 = no-TNF cells. activation (protection from cell death), % at 10 µM. 220,000 tested, 0.068% active. AID 463075;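 active means activation, meaning protection from cell death, of at least 50% relative to plate controls; inactive means activation below 50%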;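 further: necroptosis triggered by 40 ng/mL TNF-alpha added together with compound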
zVAD death inh: L929 zVAD cell death inhibition; L929 zVAD necroptosis rescue, ATP luminescence, 24 h; with zVAD 60 µM; viability rescue, % at 10 µM; 220,000 tested, 0.38% active; AID 1377;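 active means activation, scaled between plate controls, above about 75%, limit read from the data; inactive means activation under that limit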
HSF-1 act: increases HSF-1 driven luciferase reporter signal; NIH3T3-HGL HSF-1 luciferase reporter, MG132, 8 h; 100% = twice DMSO control signal; activation, % at 9 µM; 300,000 tested, 1.7% active; AID 504408;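 active means mean replicate activation of at least 50% with a set share of replicates each reaching 50%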
Hsp70 act: Hsp70 transcriptional activation, primary screen. AID 1203. 200,000 tested, 0.04% active. activation, % at 10 µM. HeLa Hsp70 promoter luciferase reporter, luminescence; scaled: vehicle 0, proteasome-inhibitor control 100%;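 active means activation above the mean across all tested compounds plus 3 SD, cutoff set per campaign, cut at about 5.5% in these data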
zVAD necrop conf: confirmed blocker of zVAD induced death in L929 cells. 760 tested, 16% active. shares compounds with zVAD death inh. activation (protection from necroptosis), % at 10 µM. AID 463117. L929 zVAD-induced necroptosis rescue, ATP luminescence, 24 h;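 active means mean protection from necroptosis of at least 50% over duplicate tests; inactive means mean protection below 50%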
Hits are given with their value; n = inactive; u = inconclusive; x = no result shown.

SMILES | TNF necrop inh | zVAD death inh | HSF-1 act | Hsp70 act | zVAD necrop conf
O=C(NCCCN1CCCC1)c1ccc2c(Cl)c3c(nc2c1)CCCC3 | n | n | n | n | x
Cc1ccc(NC(=O)COC(=O)c2ccc3c(c2)NC(=O)C2CCCN32)cc1 (centres undefined) | n | 83 | n | n | n
Fc1cccc(F)c1/C=N/Nc1ccccn1 | n | 90.3 | u | n | n
CC(C)OC(=O)Cn1nc(C(c2ccccc2)c2ccccc2)oc1=O | x | x | n | x | x
Cc1cccc(NC(=O)Nc2ccc([N+](=O)[O-])cc2)n1 | n | 76.5 | n | n | n
CC(=O)Nc1ccc(NC(=O)Nc2ccc(C)c(C)c2)cc1 | n | 79.5 | n | n | n
O=C(Nc1nnc(-c2ccncc2)s1)Nc1ccccc1F | n | 78.4 | n | n | n
CC(=O)NC(Cc1ccc(F)cc1)C(=O)NC1CCN(C(=O)Nc2ccccc2C)CC1 (centres undefined) | x | x | n | x | x
O=C(Cc1ccc(Cl)cc1Cl)OCC(=O)N1CCN(C(=O)c2ccco2)CC1 | n | 76 | n | n | n
S=c1[nH]ncn1NCc1ccc(Cl)cc1Cl | n | 87 | n | n | n
Cn1nc(C(C)(C)C)cc1NC(=O)Nc1ccc(Cl)cc1 | n | 82 | n | x | 55
Cc1ccn(CC(=O)NC2CC(C)(C)Cc3c2cnn3-c2ccc(F)cc2)n1 (centres undefined) | x | x | n | x | x
O=C(O)CC/C(=N/NC(=O)CNC(=O)c1ccc2c(c1)OCCO2)c1ccccc1 | x | x | n | x | x
Nc1ncnc2oc(-c3ccco3)c(-c3ccco3)c12 | n | 79 | n | n | n
CCOC(=O)c1sc(NC(=O)CC)c(C#N)c1C | n | n | n | n | x
O=C(Nc1nsc(-c2ccccc2)n1)c1cccs1 | n | 75.3 | n | n | n
C=C(C)C(=O)Nc1cccc(C2=NOC3(C2)C[C@H](C(N)=O)N(C(=O)c2ccccc2C(=O)c2ccccc2)C3)c1 (some centres undefined) | n | n | n | x | x
Cn1nnnc1SCc1ccc(Cl)cc1 | n | 83 | n | n | n
Cc1cc(C(=O)OCC(=O)N2CCN(C(=O)c3ccco3)CC2)c(C)n1-c1ccc(F)cc1 | n | 87 | n | n | n
O=C(c1cc(-c2ccc(Cl)cc2)on1)N1CCCCCC1 | x | x | n | x | x
O=c1oc2ccccc2nc1/C=C(\O)c1ccccc1 | n | n | n | x | x
COc1cc(NC(=O)n2ncc3cc(Cl)ccc32)cc(OC)c1 | x | x | n | x | x
Cc1[nH]c(C)c(S(=O)(=O)N2CCCCC2C)c1C(=O)N1CCCC1 (centres undefined) | x | x | n | x | x
CC(NC(=O)CSc1ncccn1)c1ccccc1 (centres undefined) | n | n | n | n | x
Cc1ccc(S(=O)(=O)N2CCCC2C(=O)NCc2ccc3c(c2)OCO3)cc1 (centres undefined) | n | n | n | n | x
SMILES | TNF necrop inh | zVAD death inh | HSF-1 act | Hsp70 act | zVAD necrop conf
CCOC(=O)c1c(C)n(C)c2ccc(OCC(O)CN3CCN(C)CC3)cc12 (centres undefined) | n | n | n | n | x
CN(C)C(=O)c1ccc(-c2nnc(NCc3ccccc3)c3ccccc23)cc1 | n | 75.2 | n | n | n
c1coc(-c2nn3c(-c4ccco4)nnc3s2)c1 | n | n | n | n | x
O=C(NCc1ccc2c(c1)OCO2)c1nc(S(=O)(=O)Cc2ccccc2)ncc1Cl | x | x | n | x | x
CCn1cc(CNC(=O)C2CCC(=O)N(Cc3ccc(Cl)cc3)C2)cn1 (centres undefined) | x | x | n | x | x
O=C(Nc1ccc(C(=O)NC2CCCCC2)cc1)c1cccnc1 | n | n | n | n | x
Cc1cc(C(=O)N/N=C/c2ccc(-c3cccc(Cl)c3)o2)n[nH]1 | n | 75.4 | n | x | n
COc1ccc(CNC(=O)CN(C(=O)CCC(=O)Nc2ccccn2)c2cccc(C)c2C)cc1 | x | x | n | x | x
Fc1ccc(CCNC(=S)Nc2ccc(F)c(Cl)c2)cc1 | n | n | n | n | x
CCOC(=O)c1c(C)n(C)c2ccc(O)c(CN3CCC(C)CC3)c12 | n | n | n | n | x
COc1ccc(NC(=O)c2ccc(-c3nn(C)c(=O)c4ccccc34)cc2)cc1 | n | n | n | n | x
COc1ccc2nc(-c3ccc(Cl)cc3)cc(C(=O)O)c2c1 | n | n | n | x | x
Fc1cccc(Cl)c1/C=N/Nc1ccccn1 | n | 83.4 | n | n | n
CCOC(=O)c1c(CN2CCN(Cc3ccccc3)CC2)n(C)c2cc(Br)c(OC)cc12 | n | n | n | n | x
CCCCNC(=O)COC(=O)c1c2c(nc3ccccc13)/C(=C/c1cccs1)CC2 | n | n | x | n | x
O=C(Nc1ccc(NC(=O)c2ccco2)c(Cl)c1)c1ccccc1 | n | n | n | n | x
Cc1ccc(OCC(=O)N(Cc2ccco2)C2CCS(=O)(=O)C2)cc1C (centres undefined) | x | x | n | x | x
CN(C)/C=C/C(=O)c1ccc(Cl)cc1 | n | n | n | n | x
O=C(NC(=S)NCc1nc2ccccc2[nH]1)c1ccc(F)cc1 | n | 84 | n | n | n
Cc1ccccc1OCC(O)CN1CCN(CCN2C(=O)c3cccc4cccc(c34)C2=O)CC1 (centres undefined) | n | n | n | n | x
Fc1cccc(/C=N/Nc2ccccn2)c1 | n | 76.1 | n | n | n
COC(=O)c1cc(S(=O)(=O)NCc2cc(OC)c(OC)c(OC)c2)cn1C | x | x | n | x | x
COc1ccc(NC(=O)Nc2ccc(Br)cn2)cc1OC | n | 77 | n | n | n
CCN1CCN(CC(=O)Nc2nc3ccc(OC)cc3s2)CC1 | n | 84 | n | n | n
O=C(Nc1nnc(Cc2ccccc2)s1)Nc1ccccc1F | x | x | n | x | x
SMILES | TNF necrop inh | zVAD death inh | HSF-1 act | Hsp70 act | zVAD necrop conf
CC(=O)/C(=N/Nc1ccccc1)Sc1nnc(C(O)c2ccccc2)n1-c1ccccc1 (centres undefined) | n | n | n | n | x
Nc1c2c(=O)oc(-c3ccccc3)cc2nn1-c1ccccc1 | n | 90 | n | n | n
c1ccc(Nc2nc3ccccc3[nH]2)nc1 | n | 75 | 62 | n | n
COc1ccc(NC(=O)c2cc3cccc(OC)c3oc2=Nc2ccc(C(=O)O)cc2)cc1OC | n | 82.1 | n | n | n
N#Cc1ccsc1NC(=O)CSc1nnnn1-c1ccc(O)cc1 | n | 76 | n | n | n
CC(=O)c1ccc(C(=O)N2CCC(n3nccc3NC(=O)C3CC3)CC2)cc1 | x | x | n | x | x
O=C1C(=O)N(CCS(=O)(=O)c2ccccc2)c2ccc(F)cc21 | x | x | n | x | x
Nn1cnn(Cc2ccccc2)c1=S | n | 88 | x | n | n
O=c1[nH]c2ccccc2nc1-c1ccc(Cl)cc1 | n | 76 | 59 | x | n
CCN1CCN(Cc2ccc(NC(=O)c3cc(NC(=O)c4ccno4)cc(OC)c3)cc2C(F)(F)F)CC1 | n | 77.2 | n | x | 73.0
COc1ccc(Br)cc1CN(C)CC(=O)Nc1c(Cl)cccc1Cl | n | n | n | n | x
CN(C)/C=C/C(=O)c1ccc(-n2cccc2)cc1 | n | 77 | n | n | n
Cc1ccccc1NC(=O)C(=Cc1ccc(C(=O)O)cc1)C(=O)Nc1ccccc1C | n | 79.2 | 146.1 | n | n
CCOc1ccc(NC(=O)Nc2ccc(Br)cn2)cc1 | n | 75 | n | n | n
